Source: ChEMBL document CHEMBL2218924, “A broad activity screen in support of a chemogenomic map for kinase signalling research and drug discovery” (Biochem J, 2013)

How the values were obtained:
[1] = target: T1, Serine/threonine-protein kinase TAO2 (Homo sapiens) (UniProt Q9UL54); conditions: at 1 µM
T1 sequence (whole entry): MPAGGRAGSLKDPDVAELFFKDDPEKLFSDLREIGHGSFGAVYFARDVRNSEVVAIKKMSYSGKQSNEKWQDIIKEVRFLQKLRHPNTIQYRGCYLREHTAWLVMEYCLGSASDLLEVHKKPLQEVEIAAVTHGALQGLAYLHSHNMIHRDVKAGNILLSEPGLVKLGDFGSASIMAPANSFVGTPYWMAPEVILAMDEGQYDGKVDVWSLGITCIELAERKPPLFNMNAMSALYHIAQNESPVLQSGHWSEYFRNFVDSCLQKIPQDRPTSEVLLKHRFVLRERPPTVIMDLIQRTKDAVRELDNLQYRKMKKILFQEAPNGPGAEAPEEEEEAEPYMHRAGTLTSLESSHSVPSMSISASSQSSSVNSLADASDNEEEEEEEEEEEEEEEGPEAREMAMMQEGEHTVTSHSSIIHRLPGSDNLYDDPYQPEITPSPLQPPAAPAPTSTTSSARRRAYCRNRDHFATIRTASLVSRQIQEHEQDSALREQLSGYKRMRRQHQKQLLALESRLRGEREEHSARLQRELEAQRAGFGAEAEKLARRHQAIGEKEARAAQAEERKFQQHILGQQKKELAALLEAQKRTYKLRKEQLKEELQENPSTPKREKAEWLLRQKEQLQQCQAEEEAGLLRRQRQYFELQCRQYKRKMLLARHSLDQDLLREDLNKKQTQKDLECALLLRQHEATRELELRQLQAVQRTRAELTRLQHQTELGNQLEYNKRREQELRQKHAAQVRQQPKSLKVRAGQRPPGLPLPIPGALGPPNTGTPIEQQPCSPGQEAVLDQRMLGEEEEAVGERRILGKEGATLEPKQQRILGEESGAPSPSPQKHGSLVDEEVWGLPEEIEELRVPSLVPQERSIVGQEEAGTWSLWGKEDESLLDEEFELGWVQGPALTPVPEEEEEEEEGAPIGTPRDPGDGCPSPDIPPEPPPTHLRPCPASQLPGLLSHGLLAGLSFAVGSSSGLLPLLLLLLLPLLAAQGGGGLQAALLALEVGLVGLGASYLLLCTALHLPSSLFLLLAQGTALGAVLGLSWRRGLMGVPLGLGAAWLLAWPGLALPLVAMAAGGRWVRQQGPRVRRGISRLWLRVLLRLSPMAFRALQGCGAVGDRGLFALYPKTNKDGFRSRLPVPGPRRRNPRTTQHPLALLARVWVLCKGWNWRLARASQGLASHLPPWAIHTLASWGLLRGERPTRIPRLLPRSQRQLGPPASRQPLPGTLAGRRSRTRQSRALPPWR

[2] = target: T1, Serine/threonine-protein kinase TAO2 (Homo sapiens); conditions: at 10 µM
[3] = target: T2, Serine/threonine-protein kinase TAO3 (Homo sapiens) (UniProt Q9H2K8); conditions: at 1 µM
T2 sequence (whole entry): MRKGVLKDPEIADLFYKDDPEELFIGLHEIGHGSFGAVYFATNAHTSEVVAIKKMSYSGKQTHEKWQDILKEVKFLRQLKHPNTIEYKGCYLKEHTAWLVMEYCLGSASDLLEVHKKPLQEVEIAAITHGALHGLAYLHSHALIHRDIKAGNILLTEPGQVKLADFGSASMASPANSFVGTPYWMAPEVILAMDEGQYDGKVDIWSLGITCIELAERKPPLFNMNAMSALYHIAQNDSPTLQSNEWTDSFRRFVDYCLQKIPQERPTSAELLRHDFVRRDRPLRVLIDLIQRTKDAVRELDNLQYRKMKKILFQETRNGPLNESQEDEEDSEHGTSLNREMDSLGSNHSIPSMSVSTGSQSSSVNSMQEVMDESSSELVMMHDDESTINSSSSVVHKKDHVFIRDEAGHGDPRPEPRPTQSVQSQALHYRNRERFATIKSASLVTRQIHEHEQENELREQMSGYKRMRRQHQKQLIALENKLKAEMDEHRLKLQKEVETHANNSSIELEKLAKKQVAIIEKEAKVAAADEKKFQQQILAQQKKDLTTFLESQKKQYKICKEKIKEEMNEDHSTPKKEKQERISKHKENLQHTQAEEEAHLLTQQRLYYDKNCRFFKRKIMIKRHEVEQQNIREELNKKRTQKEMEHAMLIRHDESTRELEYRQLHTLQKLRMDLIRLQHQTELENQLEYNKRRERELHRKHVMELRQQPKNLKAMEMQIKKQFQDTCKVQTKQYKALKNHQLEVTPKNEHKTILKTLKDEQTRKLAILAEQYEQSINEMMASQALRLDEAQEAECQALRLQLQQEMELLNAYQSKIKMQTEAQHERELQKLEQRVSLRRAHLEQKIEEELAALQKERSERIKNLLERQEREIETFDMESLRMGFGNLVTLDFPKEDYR

[4] = target: T2, Serine/threonine-protein kinase TAO3 (Homo sapiens); conditions: at 10 µM
[5] = target: T3, Serine/threonine-protein kinase TBK1 (Homo sapiens) (UniProt Q9UHD2); conditions: at 1 µM
T3 sequence (whole entry): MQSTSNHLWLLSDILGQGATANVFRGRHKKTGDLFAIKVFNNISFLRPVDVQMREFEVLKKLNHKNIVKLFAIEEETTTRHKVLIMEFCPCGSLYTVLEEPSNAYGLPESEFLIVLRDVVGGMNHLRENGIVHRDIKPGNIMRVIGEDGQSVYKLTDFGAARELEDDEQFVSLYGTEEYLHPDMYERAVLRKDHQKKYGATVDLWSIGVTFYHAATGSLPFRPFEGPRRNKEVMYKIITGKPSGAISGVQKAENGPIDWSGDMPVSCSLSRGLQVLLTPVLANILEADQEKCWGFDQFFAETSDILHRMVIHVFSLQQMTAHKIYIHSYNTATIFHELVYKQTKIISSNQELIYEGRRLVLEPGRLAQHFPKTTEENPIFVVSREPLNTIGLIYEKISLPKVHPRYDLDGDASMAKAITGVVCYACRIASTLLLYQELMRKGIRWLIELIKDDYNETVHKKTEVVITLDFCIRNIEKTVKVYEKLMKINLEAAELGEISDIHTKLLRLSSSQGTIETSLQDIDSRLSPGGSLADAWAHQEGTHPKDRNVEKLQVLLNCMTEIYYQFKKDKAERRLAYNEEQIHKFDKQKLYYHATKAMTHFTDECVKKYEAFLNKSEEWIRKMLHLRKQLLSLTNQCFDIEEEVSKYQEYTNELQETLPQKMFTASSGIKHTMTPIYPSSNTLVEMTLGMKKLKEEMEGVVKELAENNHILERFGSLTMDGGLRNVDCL

[6] = target: T3, Serine/threonine-protein kinase TBK1 (Homo sapiens); conditions: at 10 µM
[7] = target: T4, TGF-beta receptor type-1 (Homo sapiens) (UniProt P36897); conditions: at 1 µM
T4 sequence (whole entry): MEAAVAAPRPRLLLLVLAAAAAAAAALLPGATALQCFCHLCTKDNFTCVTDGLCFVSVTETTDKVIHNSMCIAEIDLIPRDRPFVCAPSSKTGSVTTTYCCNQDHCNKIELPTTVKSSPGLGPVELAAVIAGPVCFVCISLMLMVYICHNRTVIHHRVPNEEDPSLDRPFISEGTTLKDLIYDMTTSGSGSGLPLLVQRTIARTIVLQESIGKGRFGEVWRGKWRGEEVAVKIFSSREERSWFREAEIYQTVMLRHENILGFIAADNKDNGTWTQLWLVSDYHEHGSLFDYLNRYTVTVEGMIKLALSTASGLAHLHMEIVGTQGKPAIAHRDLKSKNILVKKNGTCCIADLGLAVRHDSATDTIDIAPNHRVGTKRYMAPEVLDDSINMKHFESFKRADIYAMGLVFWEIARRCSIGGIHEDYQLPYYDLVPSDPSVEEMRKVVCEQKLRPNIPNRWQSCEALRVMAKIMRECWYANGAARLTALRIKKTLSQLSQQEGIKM

[8] = target: T4, TGF-beta receptor type-1 (Homo sapiens); conditions: at 10 µM
[9] = target: T5, Inhibitor of nuclear factor kappa-B kinase subunit alpha (Homo sapiens) (UniProt O15111); conditions: at 1 µM
T5 sequence (whole entry): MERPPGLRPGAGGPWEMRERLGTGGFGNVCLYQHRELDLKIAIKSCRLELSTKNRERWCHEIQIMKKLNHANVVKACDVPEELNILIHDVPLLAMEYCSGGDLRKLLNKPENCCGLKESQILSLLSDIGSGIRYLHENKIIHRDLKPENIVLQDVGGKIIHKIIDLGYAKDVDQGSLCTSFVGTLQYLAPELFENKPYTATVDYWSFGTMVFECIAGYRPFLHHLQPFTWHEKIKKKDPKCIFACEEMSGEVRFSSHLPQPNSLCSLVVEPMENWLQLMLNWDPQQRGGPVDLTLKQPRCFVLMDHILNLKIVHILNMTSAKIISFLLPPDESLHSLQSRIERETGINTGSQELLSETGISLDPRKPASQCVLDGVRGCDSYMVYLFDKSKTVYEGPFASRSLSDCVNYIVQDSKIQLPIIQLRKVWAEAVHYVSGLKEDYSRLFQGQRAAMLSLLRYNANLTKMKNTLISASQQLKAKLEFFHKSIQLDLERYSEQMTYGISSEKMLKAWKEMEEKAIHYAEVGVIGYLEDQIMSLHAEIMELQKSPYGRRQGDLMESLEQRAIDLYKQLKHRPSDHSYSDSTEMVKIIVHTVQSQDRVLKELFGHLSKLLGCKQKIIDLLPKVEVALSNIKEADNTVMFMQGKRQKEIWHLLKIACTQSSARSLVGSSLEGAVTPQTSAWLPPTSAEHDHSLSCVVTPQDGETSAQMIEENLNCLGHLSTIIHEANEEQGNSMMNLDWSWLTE

[10] = target: T5, Inhibitor of nuclear factor kappa-B kinase subunit alpha (Homo sapiens); conditions: at 10 µM
[11] = target: T6, Inhibitor of nuclear factor kappa-B kinase subunit beta (Homo sapiens) (UniProt O14920); conditions: at 10 µM
T6 sequence (whole entry): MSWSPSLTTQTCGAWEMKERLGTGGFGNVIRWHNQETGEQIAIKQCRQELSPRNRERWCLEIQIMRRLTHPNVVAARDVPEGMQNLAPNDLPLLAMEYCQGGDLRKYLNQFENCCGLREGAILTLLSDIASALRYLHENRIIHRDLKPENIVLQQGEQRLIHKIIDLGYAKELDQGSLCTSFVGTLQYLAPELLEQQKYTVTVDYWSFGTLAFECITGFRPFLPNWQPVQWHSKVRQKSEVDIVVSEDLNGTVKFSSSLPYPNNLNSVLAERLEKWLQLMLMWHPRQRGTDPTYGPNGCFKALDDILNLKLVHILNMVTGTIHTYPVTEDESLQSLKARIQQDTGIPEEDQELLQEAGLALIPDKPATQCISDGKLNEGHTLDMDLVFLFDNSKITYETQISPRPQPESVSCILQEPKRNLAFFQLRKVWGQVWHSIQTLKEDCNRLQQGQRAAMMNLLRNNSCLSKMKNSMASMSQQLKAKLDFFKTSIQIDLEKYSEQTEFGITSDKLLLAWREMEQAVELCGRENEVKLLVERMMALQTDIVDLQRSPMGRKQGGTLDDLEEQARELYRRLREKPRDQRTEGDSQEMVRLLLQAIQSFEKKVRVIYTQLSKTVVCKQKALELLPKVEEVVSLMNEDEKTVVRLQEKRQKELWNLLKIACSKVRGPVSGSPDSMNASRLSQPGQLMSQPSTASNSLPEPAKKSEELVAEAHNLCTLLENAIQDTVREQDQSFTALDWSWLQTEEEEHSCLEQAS

[12] = target: Insulin receptor (Homo sapiens) (UniProt P06213); conditions: at 1 µM
Chain of Insulin receptor (Homo sapiens) (P06213 28-758 limits assumed): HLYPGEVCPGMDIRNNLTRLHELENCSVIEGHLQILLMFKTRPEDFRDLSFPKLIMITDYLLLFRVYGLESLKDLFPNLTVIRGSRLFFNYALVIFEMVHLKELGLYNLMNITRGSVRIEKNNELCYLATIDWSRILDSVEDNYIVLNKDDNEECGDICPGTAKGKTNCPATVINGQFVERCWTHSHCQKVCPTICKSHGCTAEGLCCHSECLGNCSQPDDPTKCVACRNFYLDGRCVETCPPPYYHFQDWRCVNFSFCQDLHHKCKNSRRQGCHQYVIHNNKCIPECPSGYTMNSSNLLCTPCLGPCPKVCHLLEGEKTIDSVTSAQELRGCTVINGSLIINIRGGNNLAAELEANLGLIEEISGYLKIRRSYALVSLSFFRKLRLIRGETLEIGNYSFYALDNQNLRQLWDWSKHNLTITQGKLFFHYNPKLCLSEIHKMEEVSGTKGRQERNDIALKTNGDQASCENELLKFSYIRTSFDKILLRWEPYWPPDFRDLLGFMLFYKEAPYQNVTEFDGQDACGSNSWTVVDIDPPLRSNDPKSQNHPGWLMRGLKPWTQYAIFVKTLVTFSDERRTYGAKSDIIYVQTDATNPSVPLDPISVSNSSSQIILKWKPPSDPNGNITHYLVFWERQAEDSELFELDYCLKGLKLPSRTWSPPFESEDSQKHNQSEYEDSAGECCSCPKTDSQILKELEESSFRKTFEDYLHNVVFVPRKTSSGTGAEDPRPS
Chain of Insulin receptor (Homo sapiens) (P06213 763-1382 limits assumed): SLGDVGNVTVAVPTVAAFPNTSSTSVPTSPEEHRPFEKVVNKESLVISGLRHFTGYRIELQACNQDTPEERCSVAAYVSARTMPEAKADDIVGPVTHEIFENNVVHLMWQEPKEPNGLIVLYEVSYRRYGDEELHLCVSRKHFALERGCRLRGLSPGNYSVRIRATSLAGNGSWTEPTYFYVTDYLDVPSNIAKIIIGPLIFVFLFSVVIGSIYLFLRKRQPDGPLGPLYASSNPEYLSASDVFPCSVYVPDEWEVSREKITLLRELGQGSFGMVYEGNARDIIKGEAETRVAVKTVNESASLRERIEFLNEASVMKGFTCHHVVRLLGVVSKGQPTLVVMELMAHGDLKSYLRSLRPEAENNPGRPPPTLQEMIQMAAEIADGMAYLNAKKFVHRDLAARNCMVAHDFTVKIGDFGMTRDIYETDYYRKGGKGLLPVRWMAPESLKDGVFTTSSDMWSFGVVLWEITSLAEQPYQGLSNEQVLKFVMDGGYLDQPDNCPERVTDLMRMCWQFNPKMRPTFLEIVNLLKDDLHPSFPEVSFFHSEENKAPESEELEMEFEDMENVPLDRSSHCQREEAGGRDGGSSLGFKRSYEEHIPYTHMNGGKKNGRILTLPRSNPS

[13] = target: T7, Serine/threonine-protein kinase TAO1 (Homo sapiens) (UniProt Q7L7X3); conditions: at 1 µM
T7 sequence (whole entry): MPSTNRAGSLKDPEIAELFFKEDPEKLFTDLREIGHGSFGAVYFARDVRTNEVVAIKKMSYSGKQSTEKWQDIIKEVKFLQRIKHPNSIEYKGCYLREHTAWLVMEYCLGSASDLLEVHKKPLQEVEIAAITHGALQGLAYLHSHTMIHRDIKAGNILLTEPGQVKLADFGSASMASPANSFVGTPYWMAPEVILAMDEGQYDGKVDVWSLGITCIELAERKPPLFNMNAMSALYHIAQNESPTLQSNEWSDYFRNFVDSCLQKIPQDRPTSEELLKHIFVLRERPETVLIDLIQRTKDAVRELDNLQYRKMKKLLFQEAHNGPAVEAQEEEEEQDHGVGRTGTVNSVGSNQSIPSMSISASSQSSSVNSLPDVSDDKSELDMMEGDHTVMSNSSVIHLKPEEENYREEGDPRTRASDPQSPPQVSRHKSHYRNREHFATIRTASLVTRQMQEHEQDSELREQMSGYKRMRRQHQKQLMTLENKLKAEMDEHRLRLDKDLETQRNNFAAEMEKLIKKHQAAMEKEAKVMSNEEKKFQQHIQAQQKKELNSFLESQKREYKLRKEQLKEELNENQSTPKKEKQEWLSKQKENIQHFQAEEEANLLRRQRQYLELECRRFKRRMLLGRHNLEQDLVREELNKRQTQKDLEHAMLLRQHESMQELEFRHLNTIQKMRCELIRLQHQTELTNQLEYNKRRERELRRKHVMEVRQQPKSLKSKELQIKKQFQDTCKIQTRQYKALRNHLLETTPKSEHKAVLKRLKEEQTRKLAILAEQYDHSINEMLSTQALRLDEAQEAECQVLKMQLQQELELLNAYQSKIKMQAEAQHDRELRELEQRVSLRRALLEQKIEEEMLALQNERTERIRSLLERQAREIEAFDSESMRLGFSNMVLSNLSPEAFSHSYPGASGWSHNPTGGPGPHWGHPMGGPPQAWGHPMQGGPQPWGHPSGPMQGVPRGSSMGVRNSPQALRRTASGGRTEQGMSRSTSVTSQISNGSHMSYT

[14] = target: T7, Serine/threonine-protein kinase TAO1 (Homo sapiens); conditions: at 10 µM
[15] = target: Tyrosine-protein kinase SYK (Homo sapiens) (UniProt P43405); conditions: at 10 µM

N#C/C(=C1/Nc2ccccc2S1)c1ccnc(NCCc2cccnc2)n1
residual activity [1]: 68% | residual activity [2]: 24% | residual activity [3]: 84% | residual activity [4]: 37% | residual activity [5]: 71% | residual activity [6]: 40% | residual activity [7]: 96% | residual activity [8]: 69% | residual activity [9]: 113% | residual activity [10]: 71% | residual activity [11]: 83% | residual activity [12]: 127%

O=C1Cc2c([nH]c3ccc([N+](=O)[O-])cc23)-c2ccccc2N1
residual activity [13]: 54% | residual activity [14]: 30% | residual activity [5]: 51% | residual activity [6]: 37% | residual activity [8]: 65% | residual activity [9]: 114% | residual activity [10]: 101%

O=c1c(-c2ccc(F)cc2)c(-c2ccncc2)[nH]n1-c1ccc(Cl)cc1
residual activity [15]: 37% | residual activity [2]: 77% | residual activity [3]: 99% | residual activity [8]: 30% | residual activity [9]: 131%
